Records with an inconclusive call do not appear. Calls of active or inactive are those of the source. Unless noted, calls come from the whole dose curve. Square brackets hold non-standard residues; d marks the D form. Peptide text beside a SMILES is read from it. pGlu = O=C1CC[C@@H](C(=O)O)N1
Key:
[1] = p53 small molecule agonists, cell-based qHTS assay with human liver microsomes (AID 1963577);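 note: p53 response element beta-lactamase reporter cells with liver microsomes plus NADPH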
Method in brief: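 HLM-supplemented p53RE-bla reporter assay: 16 h compound exposure at 37 C, microsomes and NADPH each 0.5 mg/mL final, read by fluorescence intensity.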

[2] = p53 small molecule agonists, cell-based qHTS assay with rat liver microsomes (AID 1963578)
Method in brief: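 Quantitative HTS of the Tox21 10K library: p53RE-bla cells, rat liver microsomes plus NADPH at 0.5 mg/mL final each, 16 h at 37 C, beta-lactamase fluorescence detection.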

[3] = p53 small molecule agonists, cell-based qHTS assay with human liver microsomes: qHTS cell viability counter screen (AID 1963579); note: nearly all actives have a fitted effect of over 45% in size
Method in brief: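 Viability of p53RE-bla cells is measured as CellTiter-Glo luminescence following a 16 h, 37 C incubation with compound, liver microsomes from human donors and NADPH.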

[4] = p53 small molecule agonists, cell-based qHTS assay with rat liver microsomes: qHTS cell viability counter screen (AID 1963580); note: nearly all actives have a fitted effect of over 45% in size; note: potency is the fitted concentration of half-maximal effect
Method in brief: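 p53RE-bla HCT-116 cells (4,000/well) rested 5 h at 37 C, then given Tox21 compounds in DMSO with rat liver microsomes (0.5 mg/mL final) plus NADPH (0.5 mg/mL final) for 16 h at 37 C. Viability read by CellTiter-Glo luminescence after 30 min at room temperature.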

[5] = p53 small molecule agonists, cell-based qHTS assay: qHTS cell viability counter screen (AID 1963581); note: nearly all actives have a fitted effect of over 45% in size
Method in brief: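 In the same plates used for the p53 bla reporter, HCT-116 cells given compounds for 16 h at 37 C received CellTiter-Glo; luminescence was recorded 30 min later at room temperature.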

[6] = p53 small molecule agonists, cell-based qHTS assay (AID 1963582; active = well fitted activation curve with a large enough effect in the signal ratio in the repeat runs, not every such curve was filed as active; the % refers to the signal ratio)
Method in brief: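 Compounds are pin-transferred in DMSO onto p53RE-bla cells and incubated 16 h at 37 C. The B/G FRET beta-lactamase substrate is then applied for 2 h at RT and fluorescence recorded.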

[7] = biological target: Gonadotropin-releasing hormone receptor (Homo sapiens) (UniProt P30968); test: Human gonadotropin-releasing hormone receptor (GnRHR) small molecule agonists, calcium flux assay in GnRHR-HEK293 cells (AID 1920063); note: nearly all actives have a fitted effect of over 35% in size
Chain of Gonadotropin-releasing hormone receptor (Homo sapiens) (P30968 whole entry, looked up): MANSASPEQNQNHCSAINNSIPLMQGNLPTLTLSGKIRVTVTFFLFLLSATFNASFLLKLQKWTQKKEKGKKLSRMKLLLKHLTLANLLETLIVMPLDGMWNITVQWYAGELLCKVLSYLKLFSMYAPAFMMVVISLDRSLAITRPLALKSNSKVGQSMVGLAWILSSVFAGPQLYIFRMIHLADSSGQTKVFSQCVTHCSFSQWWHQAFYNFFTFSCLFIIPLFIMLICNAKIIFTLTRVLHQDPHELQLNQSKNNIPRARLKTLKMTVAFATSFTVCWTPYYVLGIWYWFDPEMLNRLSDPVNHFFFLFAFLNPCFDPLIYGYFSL
Method in brief: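 Fluorescence kinetics (480 nm excitation, 540 nm emission; 3 min, 1 s steps) report calcium mobilisation in human GnRHR-HEK293 cells in agonist mode. Dye incubation: 1 h, 37 C.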

[8] = biological target: KiSS-1 receptor (Homo sapiens) (UniProt Q969F8); test: Human kisspeptin (KISS1R) small molecule agonists, calcium flux assay in KISS1R-HEK293 cells (AID 1920064; active = well fitted activation curve with a large enough effect in the repeat runs)
Chain of KiSS-1 receptor (Homo sapiens) (Q969F8 whole entry, looked up): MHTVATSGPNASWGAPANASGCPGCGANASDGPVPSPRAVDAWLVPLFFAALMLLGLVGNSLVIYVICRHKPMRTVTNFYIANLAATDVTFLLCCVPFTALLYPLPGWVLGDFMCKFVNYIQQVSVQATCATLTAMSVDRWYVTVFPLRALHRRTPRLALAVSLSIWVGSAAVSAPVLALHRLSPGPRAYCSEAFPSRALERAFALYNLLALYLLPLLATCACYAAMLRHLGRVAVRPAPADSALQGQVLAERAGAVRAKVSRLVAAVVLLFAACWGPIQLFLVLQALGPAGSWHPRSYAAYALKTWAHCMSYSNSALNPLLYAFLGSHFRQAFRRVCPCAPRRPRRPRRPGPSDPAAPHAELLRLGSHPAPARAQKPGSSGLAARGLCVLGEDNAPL
Method in brief: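 Measures KISS1R agonism through calcium-sensitive dye fluorescence in stably transfected HEK293 cells, read for 3 min after pin-tool compound delivery; 15-point titrations in triplicate.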

[9] = G protein-coupled receptor (GPCR) small molecule agonists, calcium flux assay: HEK293 wild type cell line counter screen (AID 1920065)
Method in brief: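 Readout: fluorescence at 480 nm excitation/540 nm emission, sampled at 1 s intervals for 3 min. Cells had been cultured 18 h, then dye-loaded 1 h at 37 C before compound or ATP addition.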

[10] = biological target: 5-hydroxytryptamine receptor 2A (Homo sapiens) (UniProt P28223); test: 5-hydroxytryptamine receptor 2A (HTR2A) small molecule agonists, cell-based qHTS assay (AID 1963587); note: nearly all actives have a fitted effect of over 30% in size
Chain of 5-hydroxytryptamine receptor 2A (Homo sapiens) (P28223 whole entry, looked up): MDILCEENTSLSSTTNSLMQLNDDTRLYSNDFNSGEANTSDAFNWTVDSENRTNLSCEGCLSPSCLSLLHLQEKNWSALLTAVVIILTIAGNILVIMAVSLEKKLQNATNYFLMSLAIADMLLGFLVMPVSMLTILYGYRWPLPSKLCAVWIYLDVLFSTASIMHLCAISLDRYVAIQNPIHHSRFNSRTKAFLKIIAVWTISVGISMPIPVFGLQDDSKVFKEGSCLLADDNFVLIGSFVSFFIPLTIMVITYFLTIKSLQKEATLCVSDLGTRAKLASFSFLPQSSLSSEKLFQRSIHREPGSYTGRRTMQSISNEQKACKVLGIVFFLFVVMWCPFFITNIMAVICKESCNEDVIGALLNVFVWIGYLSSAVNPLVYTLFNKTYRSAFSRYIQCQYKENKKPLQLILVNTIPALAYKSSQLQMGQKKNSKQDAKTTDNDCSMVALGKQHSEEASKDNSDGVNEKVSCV
Method in brief: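 HTR2A-CHO cells, plated 18 h at 37 C/5% CO2, dye-loaded 1 h at 37 C; compounds in DMSO added by pin tool (agonist mode). Intracellular calcium flux read as kinetic fluorescence on FDSS over 2 min at 1 s intervals.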

[11] = biological target: Muscarinic acetylcholine receptor M1 (Homo sapiens) (UniProt P11229); test: Cholinergic receptor muscarinic 1 (CHRM1) small molecule antagonists, cell-based qHTS assay (AID 1963588); note: nearly all actives have a fitted effect of over 40% in size
Chain of Muscarinic acetylcholine receptor M1 (Homo sapiens) (P11229 whole entry, looked up): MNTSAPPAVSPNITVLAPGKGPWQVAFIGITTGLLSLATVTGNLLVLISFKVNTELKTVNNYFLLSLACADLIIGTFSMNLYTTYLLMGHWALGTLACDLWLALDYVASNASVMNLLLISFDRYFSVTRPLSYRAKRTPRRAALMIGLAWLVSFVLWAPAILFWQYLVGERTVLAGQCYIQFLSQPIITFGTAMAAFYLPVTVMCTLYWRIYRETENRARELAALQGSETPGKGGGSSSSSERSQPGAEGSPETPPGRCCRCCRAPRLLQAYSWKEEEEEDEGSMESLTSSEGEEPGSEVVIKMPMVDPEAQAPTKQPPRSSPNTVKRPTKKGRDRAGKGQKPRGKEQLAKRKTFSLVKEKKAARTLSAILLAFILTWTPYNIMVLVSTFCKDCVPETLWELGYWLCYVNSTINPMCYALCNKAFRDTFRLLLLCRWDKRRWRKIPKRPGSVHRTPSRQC
Method in brief: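 CHRM1-CHO calcium-flux assay, antagonist mode. Cells were seeded 18 h, dye-loaded 1 h at 37 C and given compound for 5 min at RT, then acetylcholine was added at 50nM. FDSS fluorescence was read 3 min; 15 concentrations, three runs.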

[12] = biological target: Muscarinic acetylcholine receptor M1 (Homo sapiens) (UniProt P11229); test: Cholinergic receptor muscarinic 1 (CHRM1) small molecule agonists, cell-based qHTS assay (AID 1963589); note: nearly all actives have a fitted effect of over 35% in size
Method in brief: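 Each compound was tested at 15 concentrations across three independent runs on dye-loaded CHO cells stably expressing human CHRM1, reading intracellular calcium fluorescence kinetically at 1 sec intervals.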

[13] = cAMP Responsive Elements (CRE) small molecule agonists, cell-based qHTS assay (AID 1963590)
Method in brief: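 Cell line: CRE-bla HEK 293T; medium DMEM/10% dialyzed FBS/0.1 mM NEAA/1 mM pyruvate/25 mM HEPES; 3 h compound exposure; beta-lactamase FRET readout after 2 h substrate loading at RT.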

[14] = cAMP Responsive Elements (CRE) small molecule antagonists, cell-based qHTS assay (AID 1963591; active = well fitted inhibition curve with a large enough effect in the signal ratio in the repeat runs, not every such curve was filed as active; the % refers to the signal ratio)
Method in brief: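 Inhibition of NKH477-driven (0.25 uM final) CRE-beta-lactamase signal in HEK293T cells, 3 h compound exposure at 37 °C, detected by FRET substrate fluorescence.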

[15] = biological target: D(2) dopamine receptor (Homo sapiens) (UniProt P14416); test: Dopamine D2 receptor (DRD2) small molecule agonists, cell-based qHTS assay (AID 1963594); note: nearly all actives have a fitted effect of over 35% in size
Chain of D(2) dopamine receptor (Homo sapiens) (P14416 whole entry, looked up): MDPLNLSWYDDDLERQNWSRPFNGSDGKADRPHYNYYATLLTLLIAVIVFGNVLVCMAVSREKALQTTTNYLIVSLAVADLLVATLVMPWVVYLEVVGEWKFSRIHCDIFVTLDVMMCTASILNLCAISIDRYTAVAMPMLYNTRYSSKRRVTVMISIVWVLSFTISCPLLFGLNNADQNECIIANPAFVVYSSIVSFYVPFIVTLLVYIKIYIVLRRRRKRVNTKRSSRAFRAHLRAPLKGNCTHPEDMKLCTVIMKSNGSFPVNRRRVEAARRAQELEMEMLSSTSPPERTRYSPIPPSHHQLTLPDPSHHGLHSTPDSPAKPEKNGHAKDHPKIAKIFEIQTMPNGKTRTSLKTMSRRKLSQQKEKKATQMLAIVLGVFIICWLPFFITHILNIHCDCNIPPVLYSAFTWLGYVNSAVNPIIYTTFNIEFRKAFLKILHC
Method in brief: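 HEK293 cells stably expressing DRD2 were cultured 24 h at 37 C, then given Ro20-1724 (0.1 mM final) and compounds for 10 min at room temperature. NKH477 (200nM) was then added for 30 min. cAMP was read by HTRF.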

[16] = biological target: D(2) dopamine receptor (Homo sapiens) (UniProt P14416); test: Dopamine D2 receptor (DRD2) small molecule antagonists, cell-based qHTS assay (AID 1963595; active = well fitted inhibition curve with a large enough effect in the signal ratio in the repeat runs, with a control signal flat; the % refers to the signal ratio)
Method in brief: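 Human DRD2 antagonist qHTS measuring cAMP by HTRF. The cells are exposed to compound for 10 min, then to NKH477 (200 nM) and quinpirole (12 nM) for 30 min at RT, with Ro20-1724 (0.1 mM) present throughout.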

[17] = biological target: 5-hydroxytryptamine receptor 2A (Homo sapiens) (UniProt P28223); test: 5-hydroxytryptamine receptor 2A (HTR2A) small molecule antagonists, cell-based qHTS assay (AID 1963586); note: nearly all actives have a fitted effect of over 45% in size
Method in brief: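 Antagonist-mode intracellular calcium assay: DOI (4 nM) added after 5 min compound pre-incubation at room temperature to dye-loaded HTR2A-CHO cells. Fluorescence followed for 3 min, sampled every second.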

[18] = biological target: Beta-2 adrenergic receptor (Homo sapiens) (UniProt P07550); test: Adrenergic beta2 receptor (ADRB2) small molecule antagonists, cell-based qHTS assay (AID 1963592); note: series mostly up to about 92 µM; nearly all actives have a fitted effect of over 50% in size
Chain of Beta-2 adrenergic receptor (Homo sapiens) (P07550 whole entry, looked up): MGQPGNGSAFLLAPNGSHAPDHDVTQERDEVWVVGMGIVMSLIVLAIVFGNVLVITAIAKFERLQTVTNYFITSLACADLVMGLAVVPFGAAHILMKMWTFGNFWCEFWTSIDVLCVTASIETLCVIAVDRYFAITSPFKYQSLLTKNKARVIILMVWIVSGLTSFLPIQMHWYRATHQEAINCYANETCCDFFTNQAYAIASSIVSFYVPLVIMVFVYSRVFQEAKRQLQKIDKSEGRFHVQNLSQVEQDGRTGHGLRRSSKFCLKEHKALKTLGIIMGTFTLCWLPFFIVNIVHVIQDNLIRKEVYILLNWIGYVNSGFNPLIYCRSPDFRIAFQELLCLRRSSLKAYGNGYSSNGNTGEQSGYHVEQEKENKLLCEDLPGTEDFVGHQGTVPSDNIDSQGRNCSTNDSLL
Method in brief: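 Cells (CHO, stable ADRB2 overexpression) incubated 18-20hr at 37C; compounds added from DMSO; agonist mix (1nM isoproterenol, 100uM IBMX, 25uM Ro-20-1724) added; 0.5hr RT; d2-cAMP and anti-cAMP-cryptate added; 1hr RT; 665/615 nm read.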

[19] = biological target: Beta-2 adrenergic receptor (Homo sapiens) (UniProt P07550); test: Adrenergic beta2 receptor (ADRB2) small molecule agonists, cell-based qHTS assay (AID 1963593); note: potency is the fitted concentration of half-maximal effect;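 for activation: CHO cells stably overexpressing human ADRB2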
Method in brief: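 CHO cells stably over-expressing ADRB2 were plated overnight at 37C, then dosed with compounds plus a stimulation mix containing 100uM IBMX and 25uM Ro-20-1724 for 0.5hr at room temperature. cAMP was measured by HTRF competition, 1hr.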

Measured: Potency

O=C(O)/C=C\C(=O)O
inactive: [1] | [2] | [3] | [4] | [5] | [6]

C=CC(=O)OCC(C)O (centres undefined)
inactive: [7] | [8] | [9] | [3] | [4] | [5] | [10] | [11] | [12] | [13] | [14] | [15] | [16]

CN1CC[C@]23c4c5ccc(O)c4O[C@H]2[C@@H](O)C=C[C@H]3[C@H]1C5
inactive: [7] | [8] | [9] | [5] | [17] | [10] | [12] | [13] | [14] | [18] | [19] | [15] | [16]

CSCC[C@H](NC(=O)[C@H](Cc1c[nH]c2ccccc12)NC(=O)CCNC(=O)OC(C)(C)C)C(=O)N[C@@H](CC(=O)O)C(=O)N[C@@H](Cc1ccccc1)C(N)=O
inactive: [17] | [12]

CCC1(c2cnc[nH]2)Cc2ccccc2C1
inactive: [1] | [4] | [6]

CCNC(=O)[C@@H]1CCCN1C(=O)[C@H](CCCN=C(N)N)NC(=O)[C@H](CC(C)C)NC(=O)CNC(=O)[C@H](Cc1ccc(O)cc1)NC(=O)[C@H](CO)NC(=O)[C@H](Cc1c[nH]c2ccccc12)NC(=O)[C@H](Cc1cnc[nH]1)NC(=O)[C@@H]1CCC(=O)N1 ([pGlu]HWSYGLRP-NHEt)
inactive: [17] | [10] | [11] | [12]

CN1C(=O)C(O)N=C(c2ccccc2)c2cc(Cl)ccc21 (centres undefined)
inactive: [7] | [8] | [9] | [5] | [10] | [13] | [14] | [18] | [15] | [16]
active: [19] 31.7 µM

O=S(=O)(NS(=O)(=O)C(F)(F)F)C(F)(F)F
inactive: [7] | [9] | [3] | [4] | [17] | [10] | [11] | [18] | [19] | [15] | [16]

NC(=O)CC[C@@H]1NC(=O)[C@H](Cc2ccccc2)NC(=O)[C@H](Cc2ccc(O)cc2)NC(=O)CCSSC[C@@H](C(=O)N2CCC[C@H]2C(=O)N[C@@H](CCCN=C(N)N)C(=O)NCC(N)=O)NC(=O)[C@H](CC(N)=O)NC1=O
inactive: [10] | [11] | [12]

COCCOCCO
active: [4] 1.62 µM
inactive: [7] | [8] | [9] | [10] | [11] | [13] | [14] | [18]

CCCCC(CC)COC(=O)c1ccccc1C(=O)OCC(CC)CCCC (centres undefined)
inactive: [7] | [9] | [1] | [2] | [3] | [4] | [18] | [16]

CN(C)CCCCCCN(C)C
inactive: [1] | [2] | [3] | [4] | [5] | [6]

Cc1ccc2ccccc2c1C
inactive: [17] | [10] | [11] | [18] | [16]
